Assay outcomes as filed in PubChem BioAssay.
Only some compounds are listed: those with a hit (about 2.2% of all), similar ones and a draw of the others.
Shn3 inh set2 = reduces Shn3 3'UTR luciferase signal in osteoblasts | Clone20 osteoblast Shn3 3'UTR firefly luciferase, 24 h | inhibition, % at 12.5 µM | 0.52% of 360,000 active | AID 588674;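 active = mean inhibition of at least 75% with every replicate also reaching 75%; inconclusive = mean inhibition at least 75% but some replicate below; inactive = mean inhibition below 75%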;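 note: 0% = median of neutral control wells and 100% = pilot-screen positive control compound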
PfHsp90 set2 = growth inhibition of yeast expressing Plasmodium Hsp90; S. cerevisiae expressing PfHsp90, BacTiter-Glo ATP, 48 h; yeast lacking PDR1 and PDR3 efflux regulators; inhibition, % at 9.4 µM; 0.32% of 310,000 active; AID 504621;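 active = every replicate shows inhibition above about 80%, whatever the replicate mean, limit read from the data; inconclusive = mean inhibition reaches the set limit but some replicate falls short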;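 note: 0% = DMSO neutral controls and 100% = 20 µM radicicol positive controls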
Calb FLC = affects C. albicans growth with fluconazole; C. albicans CaCi-2 (fluconazole-resistant clinical isolate) + fluconazole, Alamar Blue growth, 48 h; growth inhibition, % (no concentration beside the values); 0.57% of 300,000 active; AID 1979;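 active = growth inhibition above about 58% in most replicates, limit read from the data, passing the limit was not always enough; inconclusive = exactly half the replicates above a set limit; inactive = most replicates below a set limit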;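 note: all wells also contain fluconazole at 8 µg/ml as a sub-toxic cotreatment; 0% = median of DMSO wells and 100% = median of geldanamycin control wells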
CSC inhib = cancer stem cell inhibition; cancer stem cell-like cells viability, luminescence; inhibition, % at 7.5 µM; 1.1% of 300,000 active; in the data active = inhibition above about 75%; inconclusive = no clear call, values can overlap the other calls; tested in HMLE shEcad cells
Beta apoptosis = beta cell apoptosis inhibition; INS-1E cytokine-induced death, ATP luminescence, 48 h; percent of positive-control rescue, neutral wells zero; protection from apoptosis, % (no concentration beside the values); 0.8% of 300,000 active;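 active = Every replicate reaches about 75%, or at least half do and their mean reaches it too, limit read from the data; inconclusive = At least half of replicates reach the limit but their mean does not; inactive = Under half of replicates reach the limit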;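 note: 0% = cytokine-treated negative control wells and 100% = positive control rescue; higher means more ATP so stronger rescue from cytokine killing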
* marks the source's active call; other numbers are inactive results; ? = inconclusive; / = no result shown.

SMILES	Shn3 inh set2	PfHsp90 set2	Calb FLC	CSC inhib	Beta apoptosis
COc1ccc(C)cc1NC(=O)C(Sc1nnnn1C)c1ccccc1 (stereo not given)	17	0	95*	-5	-1
CSCC[C@@H](CO)NC(=O)[C@H]1O[C@@H](n2ccc(=O)[nH]c2=O)[C@H](O)[C@@H]1O	11	/	/	/	/
Cc1ccc2occ(/C=N/NC(=O)c3ccc(Cl)cc3)c(=O)c2c1	1	9	-15	-3	-2
O=C(Nc1ccc(F)c(Cl)c1)c1cncs1	4	-6	-11	6	/
CC1CCN(C(=O)c2ccc3c(c2)C(=O)c2ccccc2-3)CC1	-9	/	/	/	/
CCN(CC)c1ccc(/C=N/NC(=O)c2c(Cl)cnn2C)c(O)c1	79	20	4	-6	95*
CCCCn1c(N)c(N(CC(C)C)C(=O)C2CC(=O)N(c3ccc(CC)cc3)C2)c(=O)[nH]c1=O (stereo not given)	-15	/	-2	1	-1
O=C(CSc1ccc(F)cc1)Nc1ccc(C2SCCS2)cc1	-68	1	-3	-9	-2
COC(=O)c1ccc(CN(c2ccc(C(=O)O)c(O)c2)S(=O)(=O)c2ccc(Cl)c([N+](=O)[O-])c2)cc1	10	-18	17	92*	-1
Cc1cccc(NC(=S)NCC23C=CC(O2)C2C(=O)N(c4ccc(Cl)cc4)C(=O)C23)c1 (stereo not given)	1	107*	-8	5	-4
CCOc1cc(C(N)=O)cc(Cl)c1OCc1ccccc1	-15	11	112*	0	-2
CCn1ncc(N(C)N)c(Cl)c1=O	1	-4	-18	-13	-6
C[C@H](CO)N1C[C@H](C)[C@@H](CN(C)S(C)(=O)=O)Oc2c(NC(=O)C3CC3)cccc2C1=O	9	-2	/	/	0
CC1(c2nnc(Cc3ccccc3)o2)CC(c2ccccc2[N+](=O)[O-])=NO1 (stereo not given)	-1	108*	8	-25	-11
CCCCC(=O)NCCc1ccc(S(N)(=O)=O)cc1	15	-2	-9	8	-2
CC(C)(C)OC(=O)N[C@H](/C=C/c1ccccc1)C(=O)OC(C)(C)C	-4	26	/	-2	-6
CCCn1c(SC(C(=O)Nc2cc(C)ccc2OC)c2ccccc2)nc2ccccc2c1=O (stereo not given)	25	0	-12	23	12
COc1ccc(CN(C)C(=O)c2ccc(NS(=O)(=O)c3ccc(F)cc3)cc2)c(OC)c1OC	22	-1	4	2	95*
Cc1ccc(C(C)C)cc1NC(=O)Nc1ccc([N+](=O)[O-])cc1	87*	32	-6	89*	121*
COc1ccc(C(C)=NNC(=O)c2cccc(S(=O)(=O)N3CCCC3)c2)cc1	13	-16	/	-7	-3
COc1ccc(NC(=O)CN2C(=O)NC3(CCCCC3C)C2=O)cc1OC (stereo not given)	2	-30	/	/	-7
CSc1nnc(-c2ccccc2)o1	-10	6	6	-7	5
Cc1cc(C)n2nc(C(=O)OCC(=O)N(C)C3CCCCC3)nc2n1	-16	4	2	-10	-1
CCOC(=O)C(=O)NNc1ccc(F)cc1	1	/	0	101*	4
O=C(COc1ccc2c(c1)CCC2)N1CCN(c2cccc(C(F)(F)F)c2)CC1	23	-4	112*	-9	-12
SMILES	Shn3 inh set2	PfHsp90 set2	Calb FLC	CSC inhib	Beta apoptosis
Cc1ccc(S(=O)(=O)Nc2cc(Cl)c(O)c3ncccc23)cc1	72	104*	-4	29	110*
Cc1cc(C)nc(SCC(=O)NC2CCCCC2C)n1 (stereo not given)	-2	6	-15	-11	/
Oc1c(Br)cc(Br)cc1C=NCc1ccc(F)cc1	5	99*	-29	/	-9
O=S(=O)(c1cccc2cccnc12)N1CCN(Cc2ccccc2)CC1	6	-21	-9	-14	-10
COc1ccc(NS(=O)(=O)c2cccc(NC(=O)c3ccc(S(=O)(=O)N4CCCCCC4)cc3)c2)cc1	?	-26	-25	/	100*
OC(COc1ccc(CNCCc2ccccc2F)cc1)CN1CCCCC1 (stereo not given)	12	-22	-14	103*	3
CC(C)CC(N)c1csc(NC(=O)C(c2ccccc2)c2ccccc2)n1 (stereo not given)	69	/	/	/	/
COc1ccccc1N=NNc1ccccc1OC	-31	/	/	/	/
CCOC(=O)c1cnc(-n2nc(C)cc2C)nc1NCc1ccc2c(c1)OCO2	94*	/	38	-4	43
Cc1ccc(OCC(=O)NNC(=S)NC(=O)C(C)(C)C)c(Br)c1	46	105*	7	15	20
O=C(N/N=C/c1ccc(F)cc1)c1ccccc1	-48	5	-3	1	1
CSc1ncccc1C(=O)N1CCCC(N2CCN(c3ccccc3C)CC2)C1 (stereo not given)	15	/	/	/	/
O=S(=O)(Cc1ccccc1Cl)NCCc1ccccc1	3	-11	-17	-7	-3
O=C(NC1CC1)c1ccc(-n2cccc2)cc1	-21	2	11	2	5
O=C(NCCc1c[nH]c2ccccc12)C(=O)Nc1ccccc1	-18	-16	0	81*	-3
c1ccc2c(NCCc3c[nH]c4ccccc34)c3ccccc3nc2c1	74	13	12	87*	/
O=[N+]([O-])c1cc(S(=O)(=O)C(F)(F)F)ccc1Sc1nc2ccccc2[nH]1	16	-16	-2	113*	-10
CCCCOc1ccc(C(=O)NCC(=O)N2CC(C)CC(C)C2)cc1 (stereo not given)	-10	0	/	/	2
CN(C)c1ccc(/C=C/c2ccc3c4ccccc4ccc3[n+]2-c2ccccc2)cc1	93*	/	/	/	/
Cc1ccc(C2=NN(C(=O)CNCCO)C(c3cccs3)C2)cc1 (stereo not given)	-65	-10	9	-12	-9
COc1ccccc1OC(=O)CCN1c2ccccc2Sc2ccccc21	-33	-4	0	9	6
O=C(CN1c2cccc3cccc(c23)S1(=O)=O)N1CCN(c2ccccc2)CC1	3	-6	/	-16	2
O=C(Nc1ccc([N+](=O)[O-])cc1)Nc1nc(-c2ccc(Cl)s2)cs1	?	1	-13	97*	129*
CCN(CC)S(=O)(=O)c1cccc(C(=O)NCC(c2ccccc2)N(C)C)c1 (stereo not given)	-2	107*	-9	-5	-3
S=C(CN1CCCC1=S)NCCc1ccccc1	-1	13	2	-3	-6
COc1ccc(C(=O)NCc2ccc(F)cc2)cc1S(=O)(=O)N1CCCC1	-4	/	/	/	/
O=C(NCCc1ccccc1)c1c(O)c2cccc3c2n(c1=O)CC3	-20	19	90*	-2	-3
